Values joined by “and” are separate entries in the source; they are usually repeats but may differ in a detail not shown here. Equal values may be shown once. Results filed as inconclusive are left out. Active and inactive are the calls of the source. Unless noted, calls come from the whole dose curve; as a rule, active = well fitted curve in the direction sought with a large enough effect; inconclusive = small, poorly fitted or top-dose-only effect, or another doubt; inactive = no such curve, though single readings can be large; an effect the other way counts as inactive or inconclusive.
How the values were obtained:
[1] = Cell Viability - BJ (AID 421; calls by dose curve;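 note: potency is the fitted concentration of half-maximal effect; cells exposed to compound for 40 hours at 37 °C before readout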); details: BJ fibroblast viability, qHTS
In short: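 Normal human BJ foreskin fibroblasts, 1500/well in complete medium, treated 40 hr at 37 °C. Cellular ATP by CellTiter-Glo luminescence; normalized to DMSO and 100 uM tamoxifen, AC50 from Hill fit.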

[2] = Cell Viability - HepG2 (AID 433; calls by dose curve;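 note: potency is the fitted concentration of half-maximal effect; cells exposed to compound for 40 hours; potency for ATP loss meaning cytotoxicity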); details: qHTS
In short: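 In this qHTS format, a 40 h, 37 °C compound incubation of HepG2 cells in complete medium precedes a 20 min CellTiter-Glo step at room temperature. Tamoxifen and doxorubicin serve as positive controls; Hill-equation fits yield AC50.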

[3] = Cell Viability - Mesenchymal (AID 546); details: mesenchymal cells viability, qHTS; activity change, negative = cytotoxicity: at 91.7 µM (top of the series);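 note: cells exposed to compound for 40 hours before reading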
In short: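 In this qHTS cytotoxicity format, glomerulus-derived human mesenchymal kidney cells received compound for 40 hr, then luciferase-based ATP quantitation. Concentration-response data were fitted with the Hill equation.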

[4] = Cellular Toxicity (caspase-3) Jurkat (AID 655); details: Jurkat caspase-3 activation, luminescence; caspase-3 activation: at 92.2 µM (top of the series), DMSO = 0%, tamoxifen = 100%;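 note: cells exposed to compound for 16 h at 37 °C before reading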; note: potency is the fitted concentration of half-maximal effect
In short: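 qHTS in human Jurkat T-cell leukemia line: 16 hr compound treatment at 37 °C, caspase-3/7 activity measured by Caspase-Glo luminescence. AC50 derived from Hill equation.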

[5] = Cell Viability - LYMP1-002 - Assay at 16 hr (AID 948); details: LYMP1-002 lymphoblastoid cell viability; series mostly up to 92.2 µM;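 note: 0% = DMSO alone and full effect = 92 µM tetraoctylammonium bromide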
In short: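 In this qHTS, lymphoblastoid LYMP1-002 cells (human) receive compounds for 16 hr at 37 C. Viability is taken from CellTiter-Glo ATP luminescence, and AC50 derives from standard Hill fits.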

[6] = MultiTox-Fluor Cytotoxicity Assay - LYMP1-002 - Live Cells (AID 955); details: LYMP1-002 lymphoblastoid live-cell protease fluorescence viability; series mostly up to 46.1 µM;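 note: cells exposed to compound for 16 hours; % is set by controls: 0 for no effect and ±100 for the full control effect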
In short: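 Cells were seeded at 2500 per well and incubated 5 hr. Compounds were then added for 16 hr at 37 C, followed by MultiTox-Fluor reagent for 60 min at room temperature and fluorescence reading of viable-cell protease signal.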

[7] = Cell Viability - LYMP2-003 (AID 965); details: LYMP2-003 lymphoblastoid cell viability; series mostly up to 92.2 µM;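 note: cells exposed to compounds for 24 h before reading; nearly all actives have a fitted effect of over 50% in size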; note: potency is the fitted concentration of half-maximal effect;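 for activity change, negative = cytotoxicity: 0% = DMSO only and full effect = 92 µM tetraoctylammonium bromide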
In short: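 qHTS, human lymphoblastoid line, 2500 cells/well, complete medium. 24 h drug, 37 C. ATP-based luminescent readout; Hill-fit AC50.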

[8] = Cell Viability - LYMP2-011 (AID 969); details: LYMP2-011 lymphoblastoid cells viability; series mostly up to 92.2 µM;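 note: 0% = DMSO only and full inhibition = 92 µM tetraoctylammonium bromide; nearly all actives have a fitted effect of over 60% in size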
In short: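 In this qHTS cytotoxicity format, compounds are tested across concentrations on human lymphoblastoid cells in complete medium for 24 hours at 37 C. Viability is taken as cellular ATP measured by luciferase luminescence.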

[9] = Cell Viability - LYMP2-013 (AID 970); details: LYMP2-013 lymphoblastoid cells viability; series mostly up to 92.2 µM;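 note: 0% = DMSO only and full inhibition = tetraoctylammonium bromide control; nearly all actives have a fitted effect of over 55% in size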
In short: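 Cytotoxicity is scored as a concentration-dependent drop in intracellular ATP in human lymphoblastoid cells after 24 hr compound exposure at 37 C. ATP is quantified by luciferase luminescence, and AC50 values come from Hill-equation modeling.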

[10] = Cell Viability - LYMP2-023 (AID 975); details: LYMP2-023 lymphoblastoid cell viability; series mostly up to 92.2 µM;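 note: plate controls were DMSO only for no effect and 92 µM tetraoctylammonium bromide control for full effect; nearly all actives have a fitted effect of over 55% in size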
In short: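 Steps: seed 2500 human lymphoblastoid cells per well, incubate 5 hr at 37 C, add compound for 24 hr at 37 C, add CellTiter-Glo, hold 30 min at room temperature, read luminescence. AC50 derived by Hill modelling.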

[11] = Cell Viability - LYMP2-002 (AID 977); details: LYMP2-002 lymphoblastoid cell viability, qHTS; series mostly up to 92.2 µM;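 note: compound exposure lasted 24 h at 37 °C; plate controls were DMSO only for no effect and 92 µM tetraoctylammonium bromide for full effect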
In short: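 In this qHTS viability screen, 2500 human lymphoblastoid cells per well receive compound for 24 hr at 37 C, and luciferase-based ATP luminescence gives the viability signal. Tetraoctylammonium bromide serves as positive control.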

[12] = Cell Viability - LYMP2-006 (AID 978); details: LYMP2-006 lymphoblastoid cell viability, qHTS; series mostly up to 92.2 µM; note: % is set by controls: 0 for no effect and ±100 for the full control effect; nearly all actives have a fitted effect of over 60% in size
In short: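 In this cytotoxicity screen, the human lymphoblastoid line grew in complete medium with test compounds for 24 hr at 37 C. Cellular ATP served as the viability signal.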

[13] = Cell Viability - LYMP2-008 (AID 980); details: LYMP2-008 lymphoblastoid cell viability, qHTS; series mostly up to 92.2 µM; note: % is set by controls: 0 for no effect and ±100 for the full control effect; nearly all actives have a fitted effect of over 60% in size
In short: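 Cells seeded at 2500/well and rested 5 hr at 37 C; compounds added over a concentration range and incubated 24 hr at 37 C; CellTiter-Glo added, 30 min at room temperature; luminescence read and AC50 fitted with Hill model.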

[14] = Cell Viability - LYMP2-012 (AID 982); details: LYMP2-012 lymphoblastoid cell viability qHTS; series mostly up to 92.2 µM;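 note: cellular ATP by luciferase luminescence where a drop means cytotoxicity; cells exposed to compound for one day before reading; 0% = DMSO only and full loss = 92 µM tetraoctylammonium bromide; nearly all actives have a fitted effect of over 55% in size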
[15] = Cell Viability - LYMP2-020 (AID 986); details: series mostly up to 92.2 µM;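 note: plate controls were DMSO only for no effect and tetraoctylammonium bromide at 92 µM for full effect; nearly all actives have a fitted effect of over 55% in size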
In short: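 Seed 2500 cells per well and incubate 5 hr at 37 C. Add compounds at a concentration series and incubate 24 hr at 37 C. Add CellTiter-Glo, wait 30 min at RT, read luminescence, and fit a Hill curve for AC50.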

[16] = Cell Viability - LYMP2-022 (AID 987); details: LYMP2-022 lymphoblastoid cell viability; series mostly up to 92.2 µM
In short: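 Cells were seeded at 2500 per well, rested 5 hr at 37 C, and treated with titrated compounds for 24 hr at 37 C. Cellular ATP was then quantified by luciferase luminescence, and AC50 values were derived from Hill-modelled concentration-response curves.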

[17] = Cell Viability - LYMP2-024 (AID 988); details: LYMP2-024 lymphoblastoid cell viability; series mostly up to 92.2 µM;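 note: plate controls were DMSO only for no effect and 92 µM tetraoctylammonium bromide for full effect; nearly all actives have a fitted effect of over 60% in size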
In short: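 qHTS cytotoxicity, human lymphoblastoid line, complete medium; 24 h cpd treatment, 37 C; CellTiter-Glo ATP luminescence readout; tetraoctylammonium bromide positive control; AC50 via Hill fit.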

[18] = Cell Viability - LYMP1-002 - Assay at 40 hr (AID 994); details: LYMP1-002 lymphoblastoid cell viability; series mostly up to 92.2 µM
In short: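 Cells are plated at 2500 per well and rested 5 hr at 37 C. Compounds are added and incubated 40 hr at 37 C. CellTiter-Glo reagent is added for 30 min at room temperature before luminescence is read.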

[19] = qHTS assay for small molecule antagonists of retinoid X receptor alpha signaling (AID 588546); details: HEK293T RXRa-UAS-bla, beta-lactamase ratio, antagonist mode; measured here: W530 green channel, cytotoxicity proxy;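 note: cells stimulated with 9-cis-retinoic acid as agonist; % is set by controls: 0 for no effect and ±100 for the full control effect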
In short: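 Beta-lactamase reporter inhibition, read as CCF4 fluorescence ratio (ex 405, em 460/530 nm) after 2 h at RT. HEK293T UAS-bla cells, 2500/well, were stimulated with 9-cis-RA at 500 or 100 nM final alongside test compound for 18 h at 37 C.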

[20] = qHTS assay for environmental chemicals that activate the Aryl hydrocarbon Receptor (AhR) signaling pathway (AID 651777); details: 1A2-DRE human hepatoma cells, luciferase, 24 h; activation: stronger effect = higher value; note: % of control where 0% means no effect; nearly all actives have a fitted effect of over 15% in size
In short: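 Measured luciferase activity, read 30 min after One-Glo addition at room temperature, from human hepatoma cells bearing a dioxin response element–CYP1A2 promoter reporter and exposed to compound for 24 hr at 37 C.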

c1ccc2c(c1)ccc1ccccc12
inactive: Potency [1] > 92 µM | Potency [2] > 92 µM | Potency [3] | Potency [4] | Potency [5] | outcome [6] | Potency [7] | Potency [8] | Potency [9] | Potency [10] | Potency [11] | Potency [12] | Potency [13] | Potency [14] | Potency [15] | Potency [16] | Potency [17] | Potency [18] | activation [20] 0.646% and 0.0503%
-0.251%: max response [19]

CCCCCCN
-7.66%: max response [19]
inactive: Potency [1] > 92 µM | Potency [2] > 92 µM | Potency [3] | Potency [4] | Potency [5] | outcome [6] | Potency [7] | Potency [8] | Potency [9] | Potency [10] | Potency [11] | Potency [12] | Potency [13] | Potency [14] | Potency [15] | Potency [16] | Potency [17] | Potency [18] | activation [20] -0.159%

Cc1cccnc1
-1.12%: max response [19]
inactive: Potency [1] > 92 µM | Potency [2] > 92 µM | Potency [3] | Potency [4] | Potency [5] | outcome [6] | Potency [7] | Potency [8] | Potency [9] | Potency [10] | Potency [11] | Potency [12] | Potency [13] | Potency [14] | Potency [15] | Potency [16] | Potency [17] | Potency [18] | activation [20] 0.348%

CCCCC(CC)COC(=O)COc1ccc(Cl)cc1Cl (centres undefined)
0.541% and -5.28%: max response [19]
inactive: Potency [1] > 92 µM | Potency [2] > 92 µM | Potency [3] | Potency [4] | Potency [5] | outcome [6] | Potency [7] | Potency [8] | Potency [9] | Potency [10] | Potency [11] | Potency [12] | Potency [13] | Potency [14] | Potency [15] | Potency [16] | Potency [17] | Potency [18] | activation [20] 0.535% and 1.47%

Nc1cc(C(=O)O)c(O)c(S(=O)(=O)O)c1
inactive: Potency [1] > 92 µM | Potency [2] > 92 µM | Potency [3] | Potency [4] | Potency [5] | outcome [6] | Potency [7] | Potency [8] | Potency [9] | Potency [10] | Potency [11] | Potency [12] | Potency [13] | Potency [14] | Potency [15] | Potency [16] | Potency [17] | Potency [18] | activation [20] -2.49%
12.7%: max response [19]

Nc1cnn([C@@H]2O[C@H](CO)[C@@H](O)[C@H]2O)c(=O)n1
8.26%: max response [19]
inactive: Potency [1] > 92 µM | Potency [2] > 92 µM | Potency [3] | Potency [4] | Potency [5] | outcome [6] | Potency [8] | Potency [9] | Potency [10] | Potency [11] | Potency [12] | Potency [13] | Potency [14] | Potency [15] | Potency [16] | Potency [17] | Potency [18]

C=Cc1cccc(C)c1
-7.34%: max response [19]
inactive: Potency [1] > 92 µM | Potency [2] > 92 µM | Potency [3] | Potency [4] | Potency [5] | outcome [6] | Potency [7] | Potency [8] | Potency [9] | Potency [10] | Potency [11] | Potency [12] | Potency [13] | Potency [14] | Potency [15] | Potency [16] | Potency [17] | Potency [18] | activation [20] -0.0469%

COc1ccc(C)cc1N
-0.963%: max response [19]
inactive: Potency [1] > 92 µM | Potency [2] > 92 µM | Potency [3] | Potency [4] | Potency [5] | outcome [6] | Potency [7] | Potency [8] | Potency [9] | Potency [10] | Potency [11] | Potency [12] | Potency [13] | Potency [14] | Potency [15] | Potency [16] | Potency [17] | Potency [18] | activation [20] 3.33%

CC(/C=C/C=C(C)/C=C/C(=O)O)=C\C=C\C=C(C)\C=C\C=C(C)\C=C\C(=O)O
-20%: max response [19]
inactive: Potency [1] > 92 µM | Potency [2] > 92 µM | Potency [3] | Potency [4] | Potency [5] | outcome [6] | Potency [8] | Potency [9] | Potency [10] | Potency [11] | Potency [12] | Potency [13] | Potency [15] | Potency [17] | Potency [18] | activation [20] 9.06%
active: Potency [7] 50.1 µM

Brc1cc(Oc2cc(Br)c(Br)c(Br)c2Br)c(Br)c(Br)c1Br
11.5% and 5.63%: max response [19]
inactive: Potency [1] > 92 µM | Potency [2] > 92 µM | Potency [3] | Potency [4] | Potency [5] | outcome [6] | Potency [7] | Potency [8] | Potency [9] | Potency [10] | Potency [11] | Potency [12] | Potency [13] | Potency [14] | Potency [15] | Potency [16] | Potency [17] | Potency [18] | activation [20] -1.15% and -2.65%

c1ccc2ncccc2c1
-0.528%: max response [19]
inactive: Potency [1] > 92 µM | Potency [2] > 92 µM | Potency [3] | Potency [4] | Potency [5] | outcome [6] | Potency [7] | Potency [8] | Potency [9] | Potency [10] | Potency [11] | Potency [12] | Potency [13] | Potency [14] | Potency [15] | Potency [16] | Potency [17] | Potency [18] | activation [20] -0.0283%

Nc1ccccc1O
inactive: Potency [1] > 92 µM | Potency [2] > 92 µM | Potency [3] | Potency [5] | outcome [6] | Potency [7] | Potency [8] | Potency [9] | Potency [10] | Potency [11] | Potency [12] | Potency [13] | Potency [14] | Potency [15] | Potency [17] | Potency [18]
21.2%: max response [19]
active: Potency [4] 25.1 µM

— PubChem BioAssay (NCATS)
